For six compounds, growth inhibition results are on record in PubChem BioAssay (NCI).

SMILES strings stand for the structures. This is part of a sample that, as a whole, favours compounds with a hit. Of some 79,000 tested, about 15% had one in any assay. A number with no mark means an inactive call. Active and inactive are the calls of the source. No stated cut-off is given here; in the data, active means growth inhibition above about 70%; inactive means the rest.

Experiment [1] in a line: NCI Yeast Anticancer Drug Screen. Data for the rad50 strain (AID 155).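 Further: 0% = growth of vehicle-only cultures of the same strain.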 The settings on record: S. cerevisiae rad50 strain growth inhibition, hits give high values. Put shortly:
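Vehicle-treated cultures provide the reference for the growth inhibition reported for compound-exposed, repair-deficient yeast.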

A short description of experiment [2]: NCI Yeast Anticancer Drug Screen. Data for the mec2-1 strain (AID 157). The conditions noted are these: S. cerevisiae mec2-1 strain, hits give high values. The method, boiled down: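 Using mec2-1 yeast: add compound, measure growth, express inhibition versus vehicle-treated cultures.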
Experiment [3] in a line: NCI Yeast Anticancer Drug Screen. Data for the sgs1 mgt1 strain (AID 161).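 Further: 0% = growth of cultures given vehicle only.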 The conditions noted are these: S. cerevisiae sgs1 mgt1 strain, hits give high values. The method, boiled down: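 This yeast growth screen uses a strain with defined DNA-repair lesions; compound-treated growth is compared with vehicle-treated growth.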
The nature of experiment [4]: NCI Yeast Anticancer Drug Screen. Data for the cln2 rad14 strain (AID 165).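 Further: 0% = growth equal to vehicle treated cultures.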 The conditions noted are these: S. cerevisiae cln2 rad14 strain, hits give high values. The method, boiled down: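 Yeast strain cln2 rad14, bearing defects in cell cycle control and DNA repair, serves as the test system; values reflect growth inhibition compared with vehicle.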
Experiment [5] can be described thus: NCI Yeast Anticancer Drug Screen. Data for the bub3 strain (AID 167). The conditions noted are these: S. cerevisiae bub3 mutant strain, hits give high values. Put shortly:
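Mutant yeast screening strain plus compound; vehicle-treated cultures serve as the 0% inhibition reference.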

A short description of experiment [6]: NCI Yeast Anticancer Drug Screen. Data for the mlh1 rad18 strain (AID 175). The conditions noted are these: S. cerevisiae mlh1 rad18 strain growth inhibition, hits give high values. Put shortly: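 Steps: expose repair-defective yeast to compound; measure growth; express inhibition against vehicle-treated controls.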
Setting [7] is: at 5.0 µM (retest, dose inferred, filed as 0.5).
Setting [8] is: at 50.0 µM (retest, dose inferred, filed as 5.0).

In the case of `Fc1ccc(CSC(=S)Nc2cccc(C(F)(F)F)c2)cc1`, the growth inhibition in experiment [1] (setting [7]) is 10%; in experiment [1] (setting [8]), 99% (active); in experiment [1] (at 50.0 µM), 99.6% (active); in experiment [2] (setting [7]) it was 9%; in experiment [2] (setting [8]), 100% (active); in experiment [2] (at 50.0 µM) it was 99.8% (active). The growth inhibition in experiment [3] (setting [7]) is 12%; in experiment [3] (setting [8]), 100% (active); in experiment [3] (at 50.0 µM), 99.7% (active); in experiment [4] (setting [7]), 3%; in experiment [4] (setting [8]), 99% (active); in experiment [4] (at 50.0 µM) it was 99.5% (active). Further, the growth inhibition in experiment [5] (setting [7]) was -2%; in experiment [5] (setting [8]) it was 100% (active); in experiment [5] (at 50.0 µM), 99.7% (active); in experiment [6] (setting [7]), 7%; in experiment [6] (setting [8]) it was 99% (active); in experiment [6] (at 50.0 µM), 99.5% (active).

For `CC(C)(C)CC(=O)O`, the growth inhibition in experiment [1] (setting [7]) is 8%; in experiment [1] (setting [8]) it was 9%; in experiment [1] (at 50.0 µM), 5.05%; in experiment [2] (setting [7]), 5%; in experiment [2] (setting [8]), 3%; in experiment [2] (at 50.0 µM) it was 18.1%. Besides, the growth inhibition in experiment [3] (setting [7]) was -5%; in experiment [3] (setting [8]) it was 2%; in experiment [3] (at 50.0 µM), 29.1%; in experiment [4] (setting [7]), -2%; in experiment [4] (setting [8]) it was -4%; in experiment [4] (at 50.0 µM), 27.1%. Besides, the growth inhibition is 2% in experiment [5] (setting [7]); 13% in experiment [5] (setting [8]); 26.9% in experiment [5] (at 50.0 µM); 7% in experiment [6] (setting [7]); 8% in experiment [6] (setting [8]); -2.2% in experiment [6] (at 50.0 µM).

`C=CNC(=O)Oc1ccccc1`: the growth inhibition was -128% in experiment [1] (setting [7]); -156% in experiment [1] (setting [8]); -9.95% in experiment [1] (at 50.0 µM); -35% in experiment [2] (setting [7]); -59% in experiment [2] (setting [8]); 30.2% in experiment [2] (at 50.0 µM). For the same compound, the growth inhibition is -47% in experiment [3] (setting [7]); -62% in experiment [3] (setting [8]); 12.7% in experiment [3] (at 50.0 µM); -57% in experiment [4] (setting [7]); -73% in experiment [4] (setting [8]); 44% in experiment [4] (at 50.0 µM). For the same compound, the growth inhibition in experiment [5] (setting [7]) was -64%; in experiment [5] (setting [8]), -81%; in experiment [5] (at 50.0 µM), -3%; in experiment [6] (setting [7]), -121%; in experiment [6] (setting [8]) it was -130%; in experiment [6] (at 50.0 µM) it was 6.25%.

For the compound `C[C@]12CC[C@H]3[C@@H](CCC4=CC(=O)CC[C@@]43C)[C@@H]1CC[C@@H]2C(=O)C=O`, the growth inhibition was 19% in experiment [1] (setting [7]); 42% in experiment [1] (setting [8]); 67.2% in experiment [1] (at 50.0 µM); 6% in experiment [2] (setting [7]); 36% in experiment [2] (setting [8]); 52.6% in experiment [2] (at 50.0 µM). Besides, the growth inhibition was 16% in experiment [3] (setting [7]); 61% in experiment [3] (setting [8]); 71% (active) in experiment [3] (at 50.0 µM); 5% in experiment [4] (setting [7]); 21% in experiment [4] (setting [8]); 39% in experiment [4] (at 50.0 µM). Also, the growth inhibition in experiment [5] (setting [7]) was 1%; in experiment [5] (setting [8]), 17%; in experiment [5] (at 50.0 µM) it was 41.2%; in experiment [6] (setting [7]), 27%; in experiment [6] (setting [8]) it was 74% (active); in experiment [6] (at 50.0 µM), 56.2%.

`O=S(=O)(Nc1ccccc1Cl)c1ccccc1`: the growth inhibition in experiment [1] (setting [7]) was 19%; in experiment [1] (setting [8]), 80% (active); in experiment [1] (at 50.0 µM) it was 74.8% (active); in experiment [2] (setting [7]), 1%; in experiment [2] (setting [8]) it was 88% (active); in experiment [2] (at 50.0 µM), 81.7% (active). For the same compound, the growth inhibition in experiment [3] (setting [7]) was 4%; in experiment [3] (setting [8]), 91% (active); in experiment [3] (at 50.0 µM), 78.7% (active); in experiment [4] (setting [7]), 24%; in experiment [4] (setting [8]), 81% (active); in experiment [4] (at 50.0 µM) it was 73.1% (active). The growth inhibition in experiment [5] (setting [7]) is -32%; in experiment [5] (setting [8]), 90% (active); in experiment [5] (at 50.0 µM), 81.1% (active); in experiment [6] (setting [7]) it was -2%; in experiment [6] (setting [8]), 84% (active); in experiment [6] (at 50.0 µM), 69.2%.

With `COc1ccc(SC2=C(N(C)C(C)=O)C(=O)c3ccccc3C2=O)cc1`, the growth inhibition in experiment [1] (setting [7]) is 98% (active); in experiment [1] (setting [8]) it was 99% (active); in experiment [1] (at 50.0 µM), 99.5% (active); in experiment [2] (setting [7]), 97% (active); in experiment [2] (setting [8]) it was 100% (active); in experiment [2] (at 50.0 µM), 99.7% (active). Moreover, the growth inhibition in experiment [3] (setting [7]) is 97% (active); in experiment [3] (setting [8]), 100% (active); in experiment [3] (at 50.0 µM), 99.7% (active); in experiment [4] (setting [7]), 95% (active); in experiment [4] (setting [8]), 99% (active); in experiment [4] (at 50.0 µM), 99.7% (active). In addition, the growth inhibition in experiment [5] (setting [7]) was 99% (active); in experiment [5] (setting [8]), 99% (active); in experiment [5] (at 50.0 µM) it was 99.6% (active); in experiment [6] (setting [7]), 98% (active); in experiment [6] (setting [8]), 99% (active); in experiment [6] (at 50.0 µM) it was 99.6% (active).
